Measured values as given in PubChem BioAssay (EPA / NIEHS).
Where “and” joins values, the source holds several entries; their conditions need not be identical. Equal entries are not always repeated. Inconclusive results are not listed. Some structures have more than one record in an assay (separate samples or runs), and their calls can disagree. Calls of active or inactive are those of the source. How the source made its calls, unless noted: active means hit-call score of the fitted dose curve at least 0.9, where 1 is the maximum; inactive means score below 0.9.

Experiments:
[1] = ATG_PBREM_CIS: Attagene CIS-FACTORIAL HepG2 Assay for human Phenobarbital-responsive Enhancer Module (PBREM) (AID 2282955); details: HepG2 PBREM cis-reporter, Attagene multiplexed transcription; actives raise or lower the signal
Method in brief: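 HepG2 cells transiently transfected with multiple cis-regulated reporter transcription units; endogenous factor activity at the PBREM element measured as reporter mRNA 24 h after dosing, via RT-PCR and capillary electrophoresis of fluorescent fragments; bidirectional fitting versus DMSO.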

[2] = ATG_PXRE_CIS: Attagene CIS-FACTORIAL HepG2 Assay for human Pregnane X Receptor Element (PXRE) (AID 2282957); details: HepG2 Attagene CIS-FACTORIAL PXRE reporter, mRNA; actives raise or lower the signal
Method in brief: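 HepG2 cells transiently transfected with cis-element-driven multiplexed reporter units; after 24 h chemical exposure, reporter mRNA measured by RT-PCR, 6-FAM labelling, HpaI digestion and capillary electrophoresis. Bidirectional fitting relative to DMSO.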

[3] = ATG_PPRE_CIS: Attagene CIS-FACTORIAL HepG2 Assay for human Peroxisome Proliferator-activated Response Element (PPRE) (AID 2282958); details: HepG2 PPRE cis-element reporter, Attagene transcription factor profiling; actives raise or lower the signal
Method in brief: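 HepG2 cells transiently transfected with multiplexed cis-element reporter units measure endogenous transcription factor activity. After 24 h compound exposure, reporter mRNA is quantified by RT-PCR, 6-FAM labeling, HpaI digestion and capillary electrophoresis; bidirectional fits are made against DMSO baseline.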

[4] = ATG_RORE_CIS: Attagene CIS-FACTORIAL HepG2 Assay for human RAR-related Orphan Receptor Element (RORE) (AID 2282959); details: HepG2 Attagene cis-factorial RORE reporter, mRNA; actives raise or lower the signal
Method in brief: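 HepG2 cells transiently transfected with multiple cis-element reporter transcription units, exposed to chemical for 24 h. Reporter mRNA quantified by RT-PCR, 6-FAM primer-extension labeling, HpaI digestion and capillary electrophoresis; bidirectional fit versus DMSO baseline.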

[5] = target: Transcription factor Sp1 (Homo sapiens) (UniProt P08047); experiment: ATG_Sp1_CIS: Attagene CIS-FACTORIAL HepG2 Assay for human Specificity Protein 1 (Sp1) (AID 2282961); details: HepG2 Sp1 cis-reporter transcription, actives raise or lower the signal
Method in brief: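 HepG2 cells transiently transfected with multiple reporter transcription units driven by cis-regulatory elements; Sp1-responsive reporter mRNA measured 24 h after dosing by RT-PCR and capillary electrophoresis fluorescence, fitted bidirectionally against DMSO baseline.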

[6] = ATG_SREBP_CIS: Attagene CIS-FACTORIAL HepG2 Assay for human Sterol Regulatory Element Binding (SREBP) (AID 2282962); details: HepG2 Attagene cis-factorial SREBP reporter, mRNA; actives raise or lower the signal
Method in brief: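 Twenty-four hours after chemical dosing of transfected HepG2 cultures, reporter RNA was converted to cDNA, amplified, end-labelled with 6-FAM and resolved by capillary electrophoresis. Responses were fitted relative to DMSO.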

[7] = target: Signal transducer and activator of transcription 3 (Homo sapiens) (UniProt P40763); experiment: ATG_STAT3_CIS: Attagene CIS-FACTORIAL HepG2 Assay for human Signal Transducer and Activator of Transcription 3 (STAT3) (AID 2282963); details: HepG2, Attagene cis-factorial STAT3 reporter transcription; actives raise or lower the signal
Method in brief: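 Transcript-level reporter assay. HepG2 transient MRTU transfection, 24 h exposure, fluorescence detection after RT-PCR and CE; DMSO baseline.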

[8] = ATG_TA_CIS: Attagene CIS-FACTORIAL HepG2 Assay for human TA Basal Promoter (AID 2282964); details: HepG2 Attagene CIS-factorial TA basal promoter reporter; actives raise or lower the signal
Method in brief: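 Read-out: fluorescent reporter-transcript fragments resolved by capillary electrophoresis after RT-PCR and HpaI digestion. Source: HepG2 cells carrying transiently transfected multi-reporter cis constructs, treated 24 h. Endpoint fitted bidirectionally relative to DMSO.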

[9] = ATG_TCF_b_cat_CIS: Attagene CIS-FACTORIAL HepG2 Assay for human T-Cell-Factor with beta-catenin (TCF/b-cat) (AID 2282965); details: HepG2 TCF/beta-catenin cis-reporter transcription, actives raise or lower the signal
Method in brief: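 In this cis-format system, transfected HepG2 cells report endogenous transcription factor activity. Readout after 24 h exposure is reporter transcript abundance from RT-PCR and capillary electrophoresis, analysed for gain or loss of signal versus DMSO.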

[10] = ATG_TAL_CIS: Attagene CIS-FACTORIAL HepG2 Assay for human TAL Basal Promoter (AID 2282966); details: HepG2 Attagene cis-factorial TAL promoter reporter; actives raise or lower the signal;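 further: background control endpoint measuring basal TAL promoter reporter mRNA not a specific factor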
Method in brief: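 HepG2 cells transiently transfected with multiplexed cis-promoter reporter units, dosed 24 h. Reporter mRNA quantified by RT-PCR, 6-FAM labelling, HpaI digestion and capillary electrophoresis; TAL basal promoter serves as background control, fitted bidirectionally versus DMSO.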

[11] = ATG_TGFb_CIS: Attagene CIS-FACTORIAL HepG2 Assay for human Transforming Growth Factor (TGF) (AID 2282967); details: HepG2 Attagene CIS TGFb reporter, mRNA transcription; actives raise or lower the signal
Method in brief: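 Transient MRTU transfection of HepG2 (FuGene 6). Dose 24 h. TriZol RNA, oligo(dT) RT, PCR, 6-FAM primer extension, HpaI cut, CE. Bidirectional fit, DMSO = baseline.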

[12] = ATG_VDRE_CIS: Attagene CIS-FACTORIAL HepG2 Assay for human Vitamin D Receptor Element (VDRE) (AID 2282968); details: HepG2 VDRE cis-reporter transcription, actives raise or lower the signal
Method in brief: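 RT-PCR/CE readout of reporter mRNA; HepG2, transient transfection, 24 h dosing; DMSO baseline; bidirectional analysis.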

[13] = target: Estrogen receptor (Homo sapiens) (UniProt P03372); experiment: ATG_ERa_TRANS: Attagene TRANS-FACTORIAL HepG2 Assay for human Estrogen Receptor alpha (ERa) (AID 2282970; active means hit-call score of the fitted dose curve at least 0.9, where 1 is the maximum); details: HepG2 Attagene TRANS ERa GAL4 reporter, mRNA
Method in brief: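 HepG2 cells transiently transfected with multiplexed GAL4-UAS reporter units read out chimeric NR-Gal4 activity. After 24 h compound exposure, reporter mRNA was quantified by RT-PCR, 6-FAM labeling, HpaI digestion and capillary electrophoresis, relative to DMSO.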

[14] = target: X-box-binding protein 1 (Homo sapiens) (UniProt P17861); experiment: ATG_Xbp1_CIS: Attagene CIS-FACTORIAL HepG2 Assay for human X-box Binding Protein 1 (XBP1) (AID 2282972); details: HepG2 XBP1 cis-element reporter, Attagene multiplex; actives raise or lower the signal
Method in brief: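 After a 24-hour chemical exposure of HepG2 cells carrying cis-regulated reporters, reporter mRNA levels are assessed. Quantification uses RT-PCR, 6-FAM labelling and capillary electrophoresis. Gain- or loss-of-signal is fitted against DMSO.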

[15] = target: Glucocorticoid receptor (Homo sapiens) (UniProt P04150); experiment: ATG_GR_TRANS: Attagene TRANS-FACTORIAL HepG2 Assay for human Glucocorticoid Receptor (GR) (AID 2282978; active means hit-call score of the fitted dose curve at least 0.9, where 1 is the maximum;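 further: activators score as hits since higher reporter transcript over DMSO is fitted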); details: HepG2 Attagene TRANS GR reporter, mRNA transcription
Method in brief: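 HepG2 cells transiently transfected with multiplexed reporter units in which chimeric NR-GAL4 proteins drive GAL4-UAS reporters; 24 h compound exposure. Reporter mRNA measured by RT-PCR, 6-FAM labelling, HpaI digestion and capillary electrophoresis; gain-of-signal fitted versus DMSO.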

[16] = ATG_M_19_TRANS: Attagene TRANS-FACTORIAL HepG2 Assay for M19 Transcription Factor (Internal Marker) (AID 2282974; active means hit-call score of the fitted dose curve at least 0.9, where 1 is the maximum); details: HepG2 Attagene TRANS-FACTORIAL M19 internal marker reporter
Method in brief: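 HepG2 cells transiently transfected with multiple GAL4-UAS reporter transcription units were exposed to chemicals for 24 h. Reporter mRNA was read by RT-PCR, 6-FAM primer extension, HpaI digestion and capillary electrophoresis; gain of signal fitted relative to DMSO.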

[17] = ATG_GAL4_TRANS: Attagene TRANS-FACTORIAL HepG2 Assay for GAL4 (Internal Marker) (AID 2282976; active means hit-call score of the fitted dose curve at least 0.9, where 1 is the maximum); details: HepG2 Attagene TRANS GAL4 internal marker reporter
Method in brief: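 Background-control readout: GAL4-UAS reporter transcript in transiently transfected HepG2 cells after 24 h compound exposure. Measured by RT-PCR, 6-FAM primer extension, HpaI digest and capillary electrophoresis; gain-of-signal fit versus DMSO.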

[18] = target: Nuclear receptor subfamily 1 group I member 3 (Homo sapiens) (UniProt Q14994); experiment: ATG_CAR_TRANS: Attagene TRANS-FACTORIAL HepG2 Assay for human Constitutive Androstane Receptor (CAR) (AID 2282969; active means hit-call score of the fitted dose curve at least 0.9, where 1 is the maximum;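 further: activators raise reporter mRNA above DMSO so AC50 marks induction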); details: HepG2 Attagene TRANS-FACTORIAL CAR reporter
Method in brief: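 HepG2 cells transiently transfected with multiplexed GAL4-UAS reporter units expressing chimeric NR-Gal4 proteins; compound exposure 24 h. Reporter mRNA measured by RT-PCR, 6-FAM labelling, HpaI digestion and capillary electrophoresis; gain-of-signal fitted against DMSO baseline.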

[19] = ATG_Sox_CIS: Attagene CIS-FACTORIAL HepG2 Assay for human SRY-box transcription factor (SOX) (AID 2282960); details: HepG2 Attagene cis-factorial SOX reporter, mRNA; actives raise or lower the signal
Method in brief: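 HepG2 cells transiently transfected with cis-element-driven multiple reporter transcription units, dosed 24 h; reporter mRNA measured by RT-PCR, FAM labelling, HpaI digestion and capillary electrophoresis. Bidirectional fit versus DMSO baseline.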

[20] = target: Paired box protein Pax-6 (Homo sapiens) (UniProt P26367); experiment: ATG_Pax6_CIS: Attagene CIS-FACTORIAL HepG2 Assay for human Paired Box 6 (PAX6) (AID 2282956); details: HepG2 CIS-FACTORIAL PAX6 reporter transcription, RNA readout; actives raise or lower the signal
Method in brief: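 After twenty-four hours of chemical exposure, transfected HepG2 cells are harvested for RNA. Cis-promoter reporter transcripts are amplified, fluorescently labelled and sized by capillary electrophoresis, with gain and loss of signal scored against DMSO.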

Measured: AC50

Estrogen receptor (Homo sapiens), sequence (P03372 whole entry, looked up, the tested form may be a part): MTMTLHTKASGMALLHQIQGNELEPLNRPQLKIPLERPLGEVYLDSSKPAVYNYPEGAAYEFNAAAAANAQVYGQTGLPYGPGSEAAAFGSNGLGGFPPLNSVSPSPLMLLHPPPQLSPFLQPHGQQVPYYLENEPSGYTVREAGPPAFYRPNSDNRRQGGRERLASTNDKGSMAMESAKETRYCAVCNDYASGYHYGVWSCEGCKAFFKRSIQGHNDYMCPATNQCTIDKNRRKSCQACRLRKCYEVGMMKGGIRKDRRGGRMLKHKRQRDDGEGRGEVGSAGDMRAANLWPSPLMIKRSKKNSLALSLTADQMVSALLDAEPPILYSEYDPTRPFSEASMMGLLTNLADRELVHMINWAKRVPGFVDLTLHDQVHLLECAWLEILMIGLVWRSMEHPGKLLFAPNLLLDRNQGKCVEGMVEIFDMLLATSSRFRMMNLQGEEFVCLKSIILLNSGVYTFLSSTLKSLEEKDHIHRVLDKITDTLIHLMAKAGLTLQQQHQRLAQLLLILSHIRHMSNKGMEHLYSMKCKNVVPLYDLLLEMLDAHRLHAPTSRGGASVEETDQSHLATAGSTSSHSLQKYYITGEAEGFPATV
Nuclear receptor subfamily 1 group I member 3 (Homo sapiens), sequence (Q14994 whole entry, looked up, the tested form may be a part): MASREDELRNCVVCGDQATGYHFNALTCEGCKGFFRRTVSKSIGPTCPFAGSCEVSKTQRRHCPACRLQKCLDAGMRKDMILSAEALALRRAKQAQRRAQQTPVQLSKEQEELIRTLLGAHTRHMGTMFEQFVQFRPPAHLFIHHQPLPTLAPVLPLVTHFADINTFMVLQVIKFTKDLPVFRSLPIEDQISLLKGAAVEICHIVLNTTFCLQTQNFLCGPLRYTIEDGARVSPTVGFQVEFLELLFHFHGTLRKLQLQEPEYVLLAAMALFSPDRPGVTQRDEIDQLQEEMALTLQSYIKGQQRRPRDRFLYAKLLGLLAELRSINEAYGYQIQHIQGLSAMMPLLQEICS
Paired box protein Pax-6 (Homo sapiens), sequence (P26367 whole entry, looked up): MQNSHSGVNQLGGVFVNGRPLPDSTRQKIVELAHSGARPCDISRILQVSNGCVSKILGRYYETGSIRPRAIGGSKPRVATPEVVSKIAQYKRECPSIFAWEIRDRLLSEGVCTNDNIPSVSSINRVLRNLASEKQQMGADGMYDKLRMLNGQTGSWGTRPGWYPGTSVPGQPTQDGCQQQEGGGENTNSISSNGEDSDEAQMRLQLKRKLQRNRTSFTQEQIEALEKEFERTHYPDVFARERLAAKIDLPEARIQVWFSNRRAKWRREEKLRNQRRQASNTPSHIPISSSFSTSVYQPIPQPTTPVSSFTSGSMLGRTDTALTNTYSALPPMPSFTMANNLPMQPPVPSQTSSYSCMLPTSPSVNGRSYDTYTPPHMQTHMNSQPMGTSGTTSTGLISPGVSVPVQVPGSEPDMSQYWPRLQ
Glucocorticoid receptor (Homo sapiens), sequence (P04150 whole entry, looked up, the tested form may be a part): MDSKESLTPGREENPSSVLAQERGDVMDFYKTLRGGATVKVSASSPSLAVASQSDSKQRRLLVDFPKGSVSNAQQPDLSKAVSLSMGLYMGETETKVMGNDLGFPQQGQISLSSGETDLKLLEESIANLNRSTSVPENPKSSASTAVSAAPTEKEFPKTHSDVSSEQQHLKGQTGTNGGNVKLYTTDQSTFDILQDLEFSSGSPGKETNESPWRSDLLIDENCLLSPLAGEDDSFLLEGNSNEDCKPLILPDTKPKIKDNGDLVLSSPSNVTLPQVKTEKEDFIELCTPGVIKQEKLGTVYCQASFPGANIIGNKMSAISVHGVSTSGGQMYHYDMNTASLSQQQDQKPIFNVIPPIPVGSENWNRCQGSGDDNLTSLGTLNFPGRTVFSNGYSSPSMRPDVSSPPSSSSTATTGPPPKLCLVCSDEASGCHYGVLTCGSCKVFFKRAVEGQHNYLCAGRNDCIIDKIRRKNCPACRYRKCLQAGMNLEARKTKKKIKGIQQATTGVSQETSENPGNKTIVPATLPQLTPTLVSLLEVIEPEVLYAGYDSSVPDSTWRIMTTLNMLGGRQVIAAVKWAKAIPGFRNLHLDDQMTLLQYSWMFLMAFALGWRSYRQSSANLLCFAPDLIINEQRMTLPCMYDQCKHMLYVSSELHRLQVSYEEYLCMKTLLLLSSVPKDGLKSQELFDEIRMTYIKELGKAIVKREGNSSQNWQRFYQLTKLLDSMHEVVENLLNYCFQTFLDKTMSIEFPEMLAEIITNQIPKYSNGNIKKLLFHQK
Signal transducer and activator of transcription 3 (Homo sapiens), sequence (P40763 whole entry, looked up): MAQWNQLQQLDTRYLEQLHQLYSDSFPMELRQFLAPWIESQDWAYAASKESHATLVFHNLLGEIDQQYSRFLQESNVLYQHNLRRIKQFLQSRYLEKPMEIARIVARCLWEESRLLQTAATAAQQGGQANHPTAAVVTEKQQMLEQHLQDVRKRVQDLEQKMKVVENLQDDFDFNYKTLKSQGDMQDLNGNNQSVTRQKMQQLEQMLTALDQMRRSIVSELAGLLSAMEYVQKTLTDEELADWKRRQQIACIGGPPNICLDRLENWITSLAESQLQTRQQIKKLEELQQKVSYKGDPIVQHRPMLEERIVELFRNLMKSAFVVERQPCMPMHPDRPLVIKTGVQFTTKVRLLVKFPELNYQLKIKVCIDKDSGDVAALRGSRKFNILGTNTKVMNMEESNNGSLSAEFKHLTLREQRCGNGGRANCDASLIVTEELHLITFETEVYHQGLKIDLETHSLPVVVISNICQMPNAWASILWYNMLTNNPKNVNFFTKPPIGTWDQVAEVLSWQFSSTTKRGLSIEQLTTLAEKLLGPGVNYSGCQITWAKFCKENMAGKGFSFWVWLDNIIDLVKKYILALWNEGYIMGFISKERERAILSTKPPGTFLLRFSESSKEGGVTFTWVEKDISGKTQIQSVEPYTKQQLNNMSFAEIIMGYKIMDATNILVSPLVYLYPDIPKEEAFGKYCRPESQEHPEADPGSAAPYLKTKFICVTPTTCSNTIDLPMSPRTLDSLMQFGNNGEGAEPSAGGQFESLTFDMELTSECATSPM
Transcription factor Sp1 (Homo sapiens), sequence (P08047 whole entry, looked up): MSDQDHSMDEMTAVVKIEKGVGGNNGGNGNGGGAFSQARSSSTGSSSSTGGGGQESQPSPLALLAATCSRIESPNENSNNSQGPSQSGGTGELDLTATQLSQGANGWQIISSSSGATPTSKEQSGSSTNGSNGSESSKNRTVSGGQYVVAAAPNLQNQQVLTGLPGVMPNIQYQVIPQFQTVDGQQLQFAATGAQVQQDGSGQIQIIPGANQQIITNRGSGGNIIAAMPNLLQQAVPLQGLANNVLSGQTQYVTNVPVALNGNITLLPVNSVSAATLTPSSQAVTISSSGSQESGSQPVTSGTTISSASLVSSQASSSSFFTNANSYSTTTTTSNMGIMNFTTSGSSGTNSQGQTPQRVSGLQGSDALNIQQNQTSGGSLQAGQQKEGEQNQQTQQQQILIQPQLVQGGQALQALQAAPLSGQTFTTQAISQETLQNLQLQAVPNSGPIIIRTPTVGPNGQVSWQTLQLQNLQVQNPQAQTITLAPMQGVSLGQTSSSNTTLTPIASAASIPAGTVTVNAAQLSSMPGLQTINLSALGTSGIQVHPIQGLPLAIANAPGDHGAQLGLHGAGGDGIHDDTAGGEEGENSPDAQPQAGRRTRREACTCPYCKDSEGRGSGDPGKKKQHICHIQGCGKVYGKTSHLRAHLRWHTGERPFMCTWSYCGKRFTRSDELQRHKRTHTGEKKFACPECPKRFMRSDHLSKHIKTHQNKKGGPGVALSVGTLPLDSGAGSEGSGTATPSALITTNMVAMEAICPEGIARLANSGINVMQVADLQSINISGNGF
X-box-binding protein 1 (Homo sapiens), sequence (P17861 whole entry, looked up): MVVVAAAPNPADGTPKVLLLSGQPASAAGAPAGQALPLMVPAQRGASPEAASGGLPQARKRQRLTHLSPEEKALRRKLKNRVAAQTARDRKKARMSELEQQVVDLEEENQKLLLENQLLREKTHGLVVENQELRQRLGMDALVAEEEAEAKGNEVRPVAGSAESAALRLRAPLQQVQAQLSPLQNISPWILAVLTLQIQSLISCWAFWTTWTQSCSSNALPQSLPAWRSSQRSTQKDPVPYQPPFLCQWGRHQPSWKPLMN

Cc1ccc(-c2c(Cl)nc(C#N)n2S(=O)(=O)N(C)C)cc1
active: [1] 11.9 µM | [2] 3.08 µM | [3] 11.9 µM | [4] 16.3 µM | [5] 11.9 µM | [12] 11.9 µM | [14] 8.26 µM
not listed: [16] | [17] | [18] | [19] | [20]
inactive: all other assays above

C=CC1(C)OC(=O)N(c2cc(Cl)cc(Cl)c2)C1=O (configuration not stated)
active: [2] 17.3 µM and 31.1 µM and 33 µM
inactive: [2] | [3] | [4] | [5] | [6] | [7] | [8] | [9] | [10] | [11] | [12] | [14] | [16] | [17] | [15]

CC1COC(Cn2cncn2)(c2ccc(Oc3ccc(Cl)cc3)cc2Cl)O1 (configuration not stated)
active: [2] 2 µM | [3] 3.17 µM | [6] 1.97 µM | [11] 3.17 µM | [12] 3.17 µM
inactive: [5] | [8] | [9] | [10] | [14] | [15]

COP(N)(=O)SC (configuration not stated)
not listed: [13] | [15] | [17] | [19] | [20]
inactive: all other assays above

Oc1ccccc1-c1ccccc1
inactive: [1] | [19] | [5] | [6] | [8] | [9] | [10] | [11] | [12] | [18] | [14] | [16]
active: [2] 13.5 µM and 3.11 µM | [19] 46 µM | [5] 50 µM | [6] 150 µM | [11] 87.5 µM | [12] 38.4 µM

CC(Oc1ccc(Cl)cc1Cl)C(=O)O (configuration not stated)
active: [2] 79.7 µM
not listed: [1] | [3] | [7] | [13] | [17] | [18] | [19] | [20]
inactive: all other assays above

CCOc1cc(Oc2ccc(C(F)(F)F)cc2Cl)ccc1[N+](=O)[O-]
inactive: [1] | [5] | [6] | [8] | [9] | [10] | [11] | [18] | [13]
active: [2] 8.64 µM | [3] 13.7 µM | [4] 29.8 µM | [14] 13.1 µM

CCCCNC(=O)n1c(NC(=O)OC)nc2ccccc21
not listed: [3] | [7] | [13] | [16] | [17] | [19] | [20]
inactive: all other assays above

O=C(O)c1nc(Cl)ccc1Cl
inactive: [2] | [4] | [5] | [6] | [8] | [9] | [10] | [11] | [14] | [16] | [15]

CC1=C(C(=O)Nc2ccccc2)SCCO1
active: [2] 40.4 µM
not listed: [1] | [13] | [15] | [16] | [17] | [18] | [19]
inactive: all other assays above

CCNc1nc(Cl)nc(NC(C)C)n1
active: [2] 27.4 µM [middle of 4 runs]
not listed: [1] | [7] | [18]
inactive: all other assays above

N#Cc1cc(Br)c(O)c(Br)c1
inactive: [1] | [19] | [5] | [6] | [8] | [9] | [10] | [11] | [16]
active: [2] 18.4 µM | [3] 21.1 µM | [4] 50 µM | [14] 31.6 µM

C=CCC1=C(C)[C@@H](OC(=O)[C@@H]2[C@@H](C=C(C)C)C2(C)C)CC1=O
active: [1] 5.59 µM | [2] 0.965 µM | [12] 6.05 µM
not listed: [3] | [7] | [16] | [17] | [19] | [20]
inactive: all other assays above

COc1cnc(OC)n2nc(NS(=O)(=O)c3c(OCC(F)F)cccc3C(F)(F)F)nc12
active: [2] 22 µM and 16.4 µM
not listed: [12] | [13] | [19] | [20]
inactive: all other assays above

N#CC(CCc1ccc(Cl)cc1)(Cn1cncn1)c1ccccc1 (configuration not stated)
active: [2] 1.5 µM | [6] 8.22 µM | [8] 16.9 µM
not listed: [7] | [17] | [18] | [19] | [20]
inactive: all other assays above
